Tau fluor cs – counter-screen for tau fibril formation inhibitors; tau K18 P301L Alexa594 fluorescence, heparin fibrillization; Potency, µM (highest dose often 57.7 µM), for inactives: top-dose activity change, negative = decrease; 280,000 tested, 0.93% active; AID 1463; note: potency is the fitted concentration of half-maximal effect; nearly all actives have a fitted effect of over 55% in size
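Human K18 P301L tau (15 uM unlabeled plus 0.24 uM Alexa 594-labeled, final) in 100 mM sodium acetate pH 7 was mixed with compound and 20 uM heparin and incubated 6 hr at 37 C.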
FBPA coupling cs – counter-screen for Giardia aldolase inhibitors: coupling enzyme system; coupling enzyme system counterscreen, AmpLite Red fluorescence; activity change, negative = inhibition, % at 58.2 µM, hits read low; 290,000 tested, 0.67% active; in the data active = activity change below about -30%
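Activity here indicates interference with the coupling reaction, not aldolase inhibition. Compounds at 57.5 uM final met coupling enzymes for 10 min at RT; substrate and AmpLite Red detection followed, with a 525/598 nm fluorescence read after 20 min.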
USP1-UAF1 inh – blocks the human USP1/UAF1 deubiquitinase complex. 390,000 tested, 0.23% active. AID 743255. Potency, µM (highest dose often 57.1 µM), for inactives: top-dose activity change, negative = inhibition, most hits filed as inhibitors. recombinant USP1/UAF1, Ub-Rhodamine cleavage fluorescence. O94782; note: potency is the fitted concentration of half-maximal effect; nearly all actives have a fitted effect of over 60% in size
Target sequence (O94782 whole entry, looked up): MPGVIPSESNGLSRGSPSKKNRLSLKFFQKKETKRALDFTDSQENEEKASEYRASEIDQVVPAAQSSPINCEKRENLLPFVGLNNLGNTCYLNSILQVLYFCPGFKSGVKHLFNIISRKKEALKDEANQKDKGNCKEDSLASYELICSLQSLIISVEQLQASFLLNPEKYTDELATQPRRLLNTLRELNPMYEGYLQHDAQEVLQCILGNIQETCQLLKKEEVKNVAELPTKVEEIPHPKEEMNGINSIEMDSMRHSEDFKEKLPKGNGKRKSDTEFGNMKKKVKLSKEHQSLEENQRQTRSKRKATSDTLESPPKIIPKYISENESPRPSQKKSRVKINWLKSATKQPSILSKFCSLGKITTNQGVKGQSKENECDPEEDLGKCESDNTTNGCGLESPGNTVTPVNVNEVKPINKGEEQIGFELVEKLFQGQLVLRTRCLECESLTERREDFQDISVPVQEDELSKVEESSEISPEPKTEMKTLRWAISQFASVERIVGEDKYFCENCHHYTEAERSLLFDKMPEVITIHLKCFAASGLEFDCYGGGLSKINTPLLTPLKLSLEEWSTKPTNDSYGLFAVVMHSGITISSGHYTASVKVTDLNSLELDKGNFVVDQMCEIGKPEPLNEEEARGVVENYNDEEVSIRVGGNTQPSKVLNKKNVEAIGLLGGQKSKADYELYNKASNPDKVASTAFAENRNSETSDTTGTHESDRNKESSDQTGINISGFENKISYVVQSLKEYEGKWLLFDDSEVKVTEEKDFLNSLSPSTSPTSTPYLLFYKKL
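In this screen, compounds sit with the deubiquitinase complex (1nM) for 15 min at room temperature before Ub-Rho is added at 150nM final. Fluorescence rise is then followed for 6 reads every 60 seconds.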
Tau ThT inhib – tau fibrillization inhibition (ThT binding). 270,000 tested, 2.1% active. AID 1460. P10636. recombinant tau K18 P301L (four-repeat tau fragment), heparin-induced fibrillization, ThT fluorescence. Potency, µM (titrated, usually from 57.4 µM), inactives show at the top dose activity, negative = inhibition, actives largely listed as inhibitors; note: potency is the fitted concentration of half-maximal effect; nearly all actives have a fitted effect of over 55% in size
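Tau K18 P301L fragment (15 uM unlabeled plus 0.24 uM Alexa 594-labeled) in 100 mM sodium acetate pH 7 with compound, fibrillization induced by 20 uM heparin for 6 hr at 37 C. Thioflavin T (30 uM) added, fluorescence read after 1 hr (ex 450, em 510 nm).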
Tau fibril FP – inhibitors of human tau fibril formation. K18 P301L tau heparin fibrillization, Alexa594 FP, 6 h. Potency, µM (titrated, usually from 57.7 µM), without a hit: at the highest dose activity, negative = inhibition, most hits filed as inhibitors. 280,000 tested, 0.39% active. AID 1468; note: potency is the fitted concentration of half-maximal effect; nearly all actives have a fitted effect of over 55% in size
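Read-out: fluorescence polarization of Alexa 594-labeled tau (0.24 uM), 555 nm excitation, 632 nm emission. Mixtures held 15 uM unlabeled K18 P301L, compound and 20 uM heparin, pH 7 acetate buffer, incubated 6 hr at 37 C.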
The depositor's hits bear a star; ? = inconclusive; · = no result shown; ! = a repeat was not active; [ ] = another dose, or the depositor's remark. Hits are enriched below; roughly 2.3% of the tested compounds scored in any of these assays. Unless noted, calls come from the whole dose curve; as a rule, active = well fitted curve in the direction sought with a large enough effect; inconclusive = small, poorly fitted or top-dose-only effect, or another doubt; inactive = no such curve, though single readings can be large; an effect the other way counts as inactive or inconclusive. % is set by controls: 0 for no effect and ±100 for the full control effect.

SMILES	Tau fluor cs	FBPA coupling cs	USP1-UAF1 inh	Tau ThT inhib	Tau fibril FP
COCCn1c(=O)c(-c2ccc(Cl)cc2)nc2cnc(OCc3ccccc3)nc21	·	2	·	·	·
O=C(O)c1c(C(=O)O)c2ccccc2[nH]c1=O	-3%	-33*	·	-11%	-2%
Cc1ccc(S(=O)(=O)N2CCCC2C(=O)OCc2ccco2)cc1 (stereo not drawn)	-14%	-1	-15%	28µM*	?
COc1cc(NC(=O)C2CCN(S(=O)(=O)c3c(C)noc3/C=C/c3ccccc3F)CC2)cc(OC)c1OC	?	·	15%	3%	5%
Cc1cc(O)ccc1N=Cc1c(C(F)(F)F)[nH][nH]c1=O	?	-22	-14%	25µM*	32µM*
CCOC(=O)c1c(C)[nH]c(C)c1S(=O)(=O)N1CCC(C(=O)N2CCN(c3cccc(C)c3C)CC2)CC1	-25%	·	?	-11%	-4%
Cc1cccc(NC(=O)c2sc3nc(N)c(C#N)cc3c2N)c1	?	-6	6%	?	?
O=C1Nc2ccc(NS(=O)(=O)c3cccs3)c3cccc1c23	3%	-56*	-11%	?	6%
C=CCn1c(=N)c(C(=O)NCCCOC)cc2c(=O)n3cccc(C)c3nc21	-2%	-1	-3%	-7%	1%
O=C(Nc1cccc(C(F)(F)F)c1)c1cccc(C(=O)Nc2cccc(C(F)(F)F)c2)c1	-13%	·	-23%	12%	?
C=CCn1c(NS(=O)(=O)c2ccccc2)c(S(=O)(=O)c2ccc(C)cc2)c2nc3ccccc3nc21	-1%	-59*	28µM*	6%	1%
Cc1ccc(N=N/C(=C\O)C(=O)c2ccncc2)cc1	-25%	1	-11%	28µM*	-3%
Oc1c(C2=NCCNC(C(F)(F)F)=C2)ccc2ccccc12	?	-11	-10%	6.3µM*	?
O=C(/C(=C/O)N=Nc1ccc(Cl)cc1)c1ccncc1	-27%	·	-13%	20µM*	-8%
O=C1c2ccccc2C(=O)C12OC2c1ccc(Cl)cc1Cl (stereo not drawn)	?	0	-26%	10µM*	?
Oc1[nH]c2ccc(Br)cc2c1N=NC(=S)NCC1CCCO1 (stereo not drawn)	14µM*[quencher]	-5	-18%	16µM*	6%
COc1ccc(CCNC(=O)c2c(C)oc3ncn(C)c(=O)c23)c(OC)c1	-13%	·	-9%	-7%	-4%
COc1ccc(C(=O)NC(=S)Nc2ccc(N3CCCC3)cc2)cc1	-22%	0	-3%	?	2%
CNC(=S)Nc1cc2oc3ccccc3c2cc1OC	·	0	-26%	·	·
COc1ccccc1Nc1c2c(nc3ccc(NC(=O)c4cccc(F)c4)cc13)CCCC2	?	·	1%	?	-10%
Cc1ccc(N=C2NC(=O)/C(=C/c3cccn3C)S2)cc1	?	2	-17%	6.3µM*	3%
CCN(CC(=O)Nc1c(C(=O)OC)[nH]c2ccc(Cl)cc12)c1ccc2c(c1)OCO2	7.9µM*[quencher]	-6	-6%	?	12%
COc1cc(-c2nc3cnccn3c2Nc2ccc3c(c2)OCCO3)ccc1O	?	0	-1%	?	9%
O=c1cc(-c2ccccc2)n2c(SCc3ccc(F)cc3)nnc2[nH]1	-21%	·	-7%	?	-5%
CCOc1ccc(C(=O)Nc2ccc3nc(N4CCN(CC)CC4)cc(C)c3c2)cc1	·	1	-8%	·	·
SMILES	Tau fluor cs	FBPA coupling cs	USP1-UAF1 inh	Tau ThT inhib	Tau fibril FP
COc1cc(/C=C/C(=O)OCC(=O)Nc2ccc(C)c(S(=O)(=O)N3CCCCC3)c2)ccc1O	14µM*[quencher]	-1	-8%	-8%	-3%
CC(/C=N/NC(=O)c1cc(-c2ccncc2)nc2ccccc12)=C\c1ccco1	?	-40*	?	?	-5%
CCSc1nnc2c(n1)OC(c1ccc(OC)c(OC)c1)N(C(C)=O)c1ccccc1-2 (stereo not drawn)	-4%	·	-19%	-11%	10%
O=c1oc2ccccc2nc1/C=C(O)/C=C\c1ccccc1	-26%	2	?	28µM*	?
COC(=O)NC(c1cccc(C)c1)[C@]1(C(C)=O)CCOC1=O (stereo partly drawn)	7%[11.6 µM]	-4	·	-11%[11.5 µM]	6%[11.6 µM]
CCOc1ccccc1CNc1ncnc2onc(-c3ccc(F)cc3)c12	-17%	·	5%	-3%	-6%
CCC12C=C(/C=C/c3ccccc3)C(CC)(C1)C(c1ccccc1)CC2=O (stereo not drawn)	-4%[11.6 µM]	1	·	-2%[11.5 µM]	1%[11.6 µM]
COC1[C@@H](OC)C[C@H](C)[C@@H](OC)C2=CC(=O)C=C(NC(=O)/C(C)=C/C=C\[C@H](OC)[C@@H](OC(N)=O)/C(C)=C/[C@@H]1C)C2=O (stereo partly drawn)	·	-22	·	·	·
Cc1c(/C=N/NC(=O)CNc2ccccc2)c2ccccn2c1C(=O)c1ccncc1	?	5	-9%	14µM*	?
CCn1c(SCC(=O)N/N=C/C=C/c2ccco2)nnc1-c1ccc(OC)cc1	4%	-39*	-8%	13%	12%
CCOc1ccc(OCc2ccc(C(=O)N/N=C(\C)c3ccccn3)cc2)cc1	-2%	1	-16%	?	8%
COc1ccc(C2CC(=O)N3CN(C4CCCCC4)CSC3=C2C#N)c(OC)c1 (stereo not drawn)	-22%	·	2.2µM*	25µM*	?
Cc1ccc(N2C(=O)C3C(C2=O)C(C(=O)c2ccc(Cl)cc2)N2CCCC32)cc1 (stereo not drawn)	-12%	1	-9%	?	0%
O=C(Cn1sc2ccccc2c1=O)NC12CC3CC(CC(C3)C1)C2	-28%	1	-5%	16µM*	20µM*
O=S(=O)(/N=C(/Nc1ccccc1F)c1ccccc1)c1ccccc1	-1%	3	-9%	4%	3%
CCn1c(SCC(=O)Nc2sc3c(c2C#N)CCCC3)nnc1-c1ccco1	-1%	-40*	-17%	-10%	-4%
Cc1ccc(N=C2NC(=O)/C(=C/c3cccn3C)S2)cc1C	-21%	-2	-3%	?	-4%
COc1ccc(Nc2c3c(nc4ccc(NC(=O)/C=C/c5cccc(OC)c5OC)cc24)CCCC3)cc1OC	?	·	-17%	14µM*	8%

Screening data deposited in PubChem BioAssay by National Center for Advancing Translational Sciences (NCATS).
